Compound activity deposited in PubChem by several laboratories.
Sampled rows, rich in hits. Any-hit rate of the full collection: about 6.6%.
BoNT-A LC inh2 = inhibitors of Botulinum neurotoxin A light chain protease; multiplex microsphere protease substrate cleavage, flow cytometry; inhibition, % at 10 µM; hit rate 0.17% among 360,000; also: plate controls were buffer without enzyme for full effect and enzyme alone for no effect
Bead autofluor = compound fluorescence in toxin protease inhibitor counterscreen; compound autofluorescence counterscreen, microsphere flow cytometry; active compounds read high; hit rate 3.1% among 360,000; AID 624483; fluorescence intensity (concentration not given with the values); in the data active = fluorescence intensity above about 16000; inconclusive = no clear call, values can overlap the other calls
GDH-TPI counter = inhibits GDH-TPI coupling enzymes, artifact for Mtb FBA screen. hit rate 1.2% among 360,000. AID 588335. GDH-TPI coupled enzyme counterscreen, NADH absorbance. inhibition, % at 4.8 µM; in the data active = inhibition above about 30%;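 also: 0% = DMSO wells and 100% = wells lacking the enzyme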
Anthrax LF inh2 = anthrax lethal factor protease inhibition; inhibition, % at 10 µM; multiplex microsphere protease cleavage assay, LF; hit rate 0.12% among 360,000; P15917; also: plate controls were buffer without enzyme for full effect and enzyme alone for no effect
FBA Mtb inh = inhibitors of M. tuberculosis fructose-bisphosphate aldolase; P9WQA3; purified M. tuberculosis FBA, fluorescence read-out; inhibition, % at 1 µM; hit rate 2.3% among 360,000; in the data active = inhibition above about 27%;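 also: 0% = vehicle and 100% = reference inhibitor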
Target sequence (P9WQA3 whole entry, looked up): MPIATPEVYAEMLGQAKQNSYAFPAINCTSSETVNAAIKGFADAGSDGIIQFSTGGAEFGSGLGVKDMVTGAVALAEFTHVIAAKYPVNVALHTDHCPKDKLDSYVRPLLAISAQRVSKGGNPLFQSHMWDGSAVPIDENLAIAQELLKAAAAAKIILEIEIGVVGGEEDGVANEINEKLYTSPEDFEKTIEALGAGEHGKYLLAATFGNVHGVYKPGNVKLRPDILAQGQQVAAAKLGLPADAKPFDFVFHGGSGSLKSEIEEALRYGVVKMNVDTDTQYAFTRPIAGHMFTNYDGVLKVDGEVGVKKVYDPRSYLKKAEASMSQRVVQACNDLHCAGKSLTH
BoNT-F LC inh = inhibitors of Botulinum neurotoxin F light chain protease. Multiplex microsphere protease cleavage assay, flow cytometry. inhibition, % at 10 µM. hit rate 0.22% among 360,000. AID 588497; in the data active = inhibition above about 35%, passing the limit was not always enough; inconclusive = no clear call, values can overlap the other calls; also: plate controls were buffer without enzyme for full effect and enzyme alone for no effect
Starred values were filed as active, the others as inactive; ? = inconclusive; . = not tested or not shown; + = active, no number. Rule as the data show it, unless noted: active = inhibition above about 30%; inconclusive = no clear call, values can overlap the other calls; inactive = below that.

SMILES	BoNT-A LC inh2	Bead autofluor	GDH-TPI counter	Anthrax LF inh2	FBA Mtb inh	BoNT-F LC inh
CCOC(=O)CSc1nnc(CNC(=O)c2ccc(S(=O)(=O)N3CCCC3)cc2)n1C	2	22679*	4	1	1	8
COc1cc2ccc(=O)oc2cc1OCC(O)C(C)(C)O (stereo unspecified)	0	4374	21	4	138*	-13
Cc1c(/C=N/NC(=O)CNc2ccccc2)c2ccccn2c1C(=O)c1ccc(Cl)cc1	0	7240	20	-1	4	-2
Cc1ccc(SCc2nc3ccccc3n2CC(=O)Nc2c(C)cccc2C)cc1	1	22196*	15	3	4	5
COc1ccc(CC(=O)n2nc(-c3ccc(Cl)cc3)nc2NCc2ccco2)cc1	?	24639*	7	-5	-2	-6
O=C(O)Cn1cc(C(=O)c2ccco2)c2ccccc21	0	3759	32*	-1	-4	-3
Cc1ccc(C(=O)N2CCN(c3ccc(NC(=O)COc4ccccc4C)cc3)CC2)cc1	0	3088	0	-3	4	-18
COCCCNC(=O)C[C@@H]1C[C@@]2(C(=O)OC)CCCCC=C2N(Cc2ccco2)C1=O	0	5758	.	-11	.	6
Cc1nc2ccccc2c(N)c1C(=O)/C=C/c1ccccc1	-4	4034	37*	-2	1	-9
Cc1ccccc1C(=O)NC1CCN(CC(=O)NCc2ccccc2)CC1	2	5056	-5	-3	-1	12
COc1cc(OC)cc(C(=O)NN2CCCCC2)c1	-4	25088*	0	-1	0	-6
Cc1cccn2c(=O)c3cc(S(=O)(=O)c4ccccc4)c(=N)n(Cc4cccnc4)c3nc12	-3	3760	11	2	4	5
CN(c1ccc([N+](=O)[O-])cc1)c1cc2c(c3c1ccn3C)C1CCC2C1 (stereo unspecified)	0	5378	.	-5	-5	-7
CN(Cc1cnc2nc(N)nc(N)c2n1)c1ccc(C(=O)NC(CCC(=O)O)C(=O)O)cc1C(F)(F)F (stereo unspecified)	0	2988	21	-5	33*	2
O=C(Cn1cncn1)c1ccc(F)cc1F	0	2537	0	-1	3	-1
CCOP(=O)(OCC)c1nc(-c2cccc3ccccc23)oc1N1CCOCC1	-1	2585	15	0	+	-5
C=CCSc1nnc(-c2ccc(Cl)cc2Cl)o1	-4	17125*	4	-8	0	-4
CC(=O)Nc1cccc(C(=O)Nc2cccc3ncccc23)c1	2	4487	4	-2	-1	-9
O=C(O)c1ccc(Cl)c(S(=O)(=O)Nc2cccc(C(=O)Nc3cccc(C(F)(F)F)c3)c2)c1	-3	6712	5	3	8	-6
Cn1cc(/C=N/NC(=O)c2ccc(C#N)cc2F)c2ccccc21	1	4319	18	-3	0	-1
Cn1cc(C(=O)c2ccc(Cl)cc2Cl)cc1C(=O)N/N=C(\N)COc1cccc(C(F)(F)F)c1	-1	2951	2	-5	1	-4
CC(=O)/C=C1/SC(CC(=O)O)C(=O)N1c1ccccc1 (stereo unspecified)	8	17699*	1	-32	0	12
O=C(N(c1ccccc1)c1ccccc1)n1ccnc1	-7	21662*	-19	-4	-1	-8
Cc1cc(C(C)(C)C)cc(S(=O)(=O)Nc2cccc(C(=O)O)c2)c1C	4	20337*	-1	-10	3	5
CCOC(=O)c1sc(NC(=O)CSc2nc(-c3ccco3)cc(C(F)(F)F)n2)c(C#N)c1C	0	7734	-2	0	0	-2
O=C1c2cccnc2C(Nc2ccc(S(=O)(=O)N3CCCCC3)cc2)N1Cc1ccccc1 (stereo unspecified)	-1	11133	-4	-7	-2	-14
Cc1ccc(C(=O)N/N=C\c2ccc(-c3ccc(Cl)cc3)o2)cn1	?	5114	31*	-15	2	?
COc1ccc(Cl)cc1-n1c(N)c(C(N)=O)sc1=S	0	16080	37*	-3	1	-3
Cc1sc2c(c1C)C(O)=C(C(=O)Nc1ccccc1)S(=O)(=O)N2C	?	3526	11	-12	-1	?
